Measurements published in the supplement of paper PMC6897291.

What was measured:
RIVA [1] = experiment: growth inhibition by drug plus 177Lu-lilotomab satetraxetan (1 - RLU/untreated control) (fraction); higher = stronger inhibition; conditions: 177Lu-lilotomab satetraxetan 0.5 ug/ml
In short: (§1)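 RIVA or U-2932 cells, untreated or pretreated 18 h with a radiolabelled anti-CD37 antibody conjugate (~600 MBq/mg; 0.5 µg/ml RIVA, 1 µg/ml U-2932), were washed and seeded at 3,000 cells/well on plates pre-printed with the Selleck Cambridge Cancer Compound library. Doses were 10/100 nM (RIVA) or 10/1,000 nM (U-2932). RealTime-Glo luminescence was read daily from day 3 after 1 h at 37°C. Growth inhibition is 1 − RLU/mean of 48 untreated no-drug wells per plate.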

U-2932 [2] = experiment: growth inhibition by drug alone (1 - RLU/untreated control) (fraction); higher = stronger inhibition; conditions: 177Lu-lilotomab satetraxetan 0 ug/ml
In short: as §1

RIVA [3] = experiment: as above; conditions: 177Lu-lilotomab satetraxetan 0 ug/ml
In short: as §1

U-2932 [4] = experiment: growth inhibition by drug plus 177Lu-lilotomab satetraxetan (1 - RLU/untreated control) (fraction); higher = stronger inhibition; conditions: 177Lu-lilotomab satetraxetan 1 ug/ml
In short: as §1

Row | Compound | growth inhibition by drug plus 177Lu-lilotomab satetraxetan (RIVA [1]; 100 nM, time (day): 5) | growth inhibition by drug plus 177Lu-lilotomab satetraxetan (RIVA [1]; 100 nM, time (day): 6) | growth inhibition by drug alone (U-2932 [2]; 10 nM, time (day): 3) | growth inhibition by drug alone (U-2932 [2]; 10 nM, time (day): 4) | growth inhibition by drug alone (U-2932 [2]; 10 nM, time (day): 5) | growth inhibition by drug alone (U-2932 [2]; 10 nM, time (day): 6) | growth inhibition by drug alone (U-2932 [2]; 1000 nM, time (day): 3) | growth inhibition by drug alone (U-2932 [2]; 1000 nM, time (day): 4) | growth inhibition by drug alone (U-2932 [2]; 1000 nM, time (day): 5) | growth inhibition by drug alone (U-2932 [2]; 1000 nM, time (day): 6) | growth inhibition by drug alone (RIVA [3]; 10 nM, time (day): 3) | growth inhibition by drug alone (RIVA [3]; 10 nM, time (day): 4) | growth inhibition by drug alone (RIVA [3]; 10 nM, time (day): 5) | growth inhibition by drug alone (RIVA [3]; 10 nM, time (day): 6) | growth inhibition by drug alone (RIVA [3]; 100 nM, time (day): 3) | growth inhibition by drug alone (RIVA [3]; 100 nM, time (day): 4) | growth inhibition by drug alone (RIVA [3]; 100 nM, time (day): 5) | growth inhibition by drug alone (RIVA [3]; 100 nM, time (day): 6) | growth inhibition by drug plus 177Lu-lilotomab satetraxetan (U-2932 [4]; 10 nM, time (day): 3) | growth inhibition by drug plus 177Lu-lilotomab satetraxetan (U-2932 [4]; 10 nM, time (day): 4) | growth inhibition by drug plus 177Lu-lilotomab satetraxetan (U-2932 [4]; 10 nM, time (day): 5) | growth inhibition by drug plus 177Lu-lilotomab satetraxetan (U-2932 [4]; 10 nM, time (day): 6) | growth inhibition by drug plus 177Lu-lilotomab satetraxetan (U-2932 [4]; 1000 nM, time (day): 3) | growth inhibition by drug plus 177Lu-lilotomab satetraxetan (U-2932 [4]; 1000 nM, time (day): 4) | growth inhibition by drug plus 177Lu-lilotomab satetraxetan (U-2932 [4]; 1000 nM, time (day): 5) | growth inhibition by drug plus 177Lu-lilotomab satetraxetan (U-2932 [4]; 1000 nM, time (day): 6) | growth inhibition by drug plus 177Lu-lilotomab satetraxetan (RIVA [1]; 10 nM, time (day): 3) | growth inhibition by drug plus 177Lu-lilotomab satetraxetan (RIVA [1]; 10 nM, time (day): 4) | growth inhibition by drug plus 177Lu-lilotomab satetraxetan (RIVA [1]; 10 nM, time (day): 5) | growth inhibition by drug plus 177Lu-lilotomab satetraxetan (RIVA [1]; 10 nM, time (day): 6) | growth inhibition by drug plus 177Lu-lilotomab satetraxetan (RIVA [1]; 100 nM, time (day): 3) | growth inhibition by drug plus 177Lu-lilotomab satetraxetan (RIVA [1]; 100 nM, time (day): 4)
1 | O=NN(CCCl)C(=O)NC1CCCCC1 [Lomustine (CeeNU)] | 0.488 | 0.501 | – | – | – | – | – | – | – | – | – | – | – | – | – | – | – | – | – | – | – | – | – | – | – | – | – | – | – | – | – | –
2 | CC[C@]1(O)C[C@H]2CN(CCc3c([nH]c4ccccc34)[C@@](C(=O)OC)(c3cc4c(cc3OC)N(C=O)[C@H]3[C@@](O)(C(=O)OC)[C@H](OC(C)=O)[C@]5(CC)C=CCN6CC[C@]43[C@@H]65)C2)C1 [Vincristine] | 0.973 | 0.979 | 0.944 | 0.954 | 0.97 | 0.978 | 0.964 | 0.972 | 0.979 | 0.984 | 0.941 | 0.955 | 0.965 | 0.971 | 0.938 | 0.955 | 0.962 | 0.967 | 0.958 | 0.97 | 0.978 | 0.982 | 0.972 | 0.978 | 0.983 | 0.988 | 0.964 | 0.976 | 0.983 | 0.985 | 0.956 | 0.967
3 | COc1ccc(C2CC(c3ccccc3)=NN2c2ccc(S(N)(=O)=O)cc2)cc1 (stereo not drawn) | 0.491 | 0.476 | 0.0454 | 0.0281 | -0.0412 | -0.122 | -0.0544 | 0.00397 | -0.0999 | -0.129 | -0.0673 | -0.122 | -0.182 | -0.683 | -0.196 | -0.182 | -0.21 | -0.396 | 0.0153 | 0.0306 | 0.0246 | 0.0751 | -0.0784 | 0.0449 | -0.00789 | 0.0654 | 0.344 | 0.49 | 0.534 | 0.554 | 0.412 | 0.495
4 | CN(C)CCCCSC(=N)N | 0.415 | 0.398 | 0.0803 | 0.0562 | -0.0181 | -0.016 | -0.0315 | 0.00953 | -0.0703 | -0.245 | -0.0402 | -0.0677 | -0.106 | -0.316 | -0.0334 | -0.0664 | -0.0858 | -0.22 | 0.0342 | 0.0372 | 0.0384 | 0.0444 | -0.0939 | 0.0263 | -0.0236 | -0.0661 | 0.357 | 0.498 | 0.532 | 0.544 | 0.259 | 0.415
5 | CN(c1ncccc1CNc1nc(Nc2ccc3c(c2)CC(=O)N3)ncc1C(F)(F)F)S(C)(=O)=O | 0.566 | 0.569 | 0.161 | 0.0909 | 0.0358 | -0.183 | 0.299 | 0.457 | 0.571 | 0.694 | -0.0233 | 0.0431 | -0.0513 | -0.296 | -0.0725 | 0.0108 | 0.00901 | -0.0367 | 0.066 | 0.111 | 0.2 | 0.224 | 0.23 | 0.336 | 0.426 | 0.546 | 0.592 | 0.636 | 0.671 | 0.663 | 0.458 | 0.565
6 | CC(=O)Nc1cccc(-n2c(=O)n(C3CC3)c(=O)c3c(Nc4ccc(I)cc4F)n(C)c(=O)c(C)c32)c1 | 0.455 | 0.407 | 0.103 | 0.0992 | 0.0497 | 0.109 | 0.311 | 0.328 | 0.215 | 0.243 | 0.0319 | 0.00936 | -0.0739 | -0.235 | 0.213 | 0.171 | 0.0872 | -0.0469 | 0.124 | 0.133 | 0.11 | 0.234 | 0.319 | 0.326 | 0.258 | 0.328 | 0.463 | 0.488 | 0.477 | 0.465 | 0.507 | 0.487
7 | O=C(CCc1ccc(O)cc1)c1c(O)cc(O)cc1O [Phloretin (Dihydronaringenin)] | 0.532 | 0.521 | 0.0643 | 0.0536 | -0.0351 | -0.0447 | -0.0185 | 0.0218 | -0.0851 | -0.198 | -0.0549 | -0.06 | -0.168 | -0.56 | -0.0989 | -0.0769 | -0.0878 | -0.189 | 0.0204 | 0.0299 | 0.064 | 0.0928 | -0.0932 | 0.0213 | -0.0168 | 0.0656 | 0.412 | 0.555 | 0.573 | 0.596 | 0.427 | 0.522
8 | CN1CCN(c2ccc3nc(-c4c(N)c5c(F)cccc5[nH]c4=O)[nH]c3c2)CC1 [Dovitinib (TKI-258)] | 0.413 | 0.411 | 0.12 | 0.0504 | -0.004 | -0.0165 | 0.0669 | -0.0112 | -0.0673 | -0.128 | 0.0921 | 0.0422 | -0.0205 | -0.168 | -0.156 | -0.0867 | -0.188 | -0.316 | 0.0639 | 0.0792 | 0.118 | 0.243 | 0.0496 | 0.031 | 0.0265 | 0.126 | 0.421 | 0.501 | 0.522 | 0.53 | 0.358 | 0.399
9 | CNC(=O)c1ccc(C)c(-n2c(C)cc(OCc3ccc(F)cc3F)c(Br)c2=O)c1 | 0.462 | 0.428 | -0.0234 | -0.0123 | -0.0323 | 0.108 | 0.24 | 0.241 | 0.147 | 0.195 | -0.177 | -0.212 | -0.219 | -0.282 | -0.0302 | -0.0737 | -0.127 | -0.224 | -0.0515 | -0.0206 | -0.0169 | 0.111 | 0.253 | 0.259 | 0.213 | 0.294 | 0.41 | 0.508 | 0.521 | 0.522 | 0.384 | 0.458
10 | Cc1nc(N)sc1-c1ccnc(Nc2ccc(N3CCOCC3)cc2)n1 | 0.498 | 0.487 | 0.00864 | -0.0087 | -0.0373 | -0.101 | 0.0735 | 0.00717 | 0.0172 | 0.253 | -0.0458 | -0.131 | -0.156 | -0.327 | -0.0826 | -0.139 | -0.133 | -0.233 | -0.0148 | 0.00212 | 0.025 | 0.0655 | 0.0555 | 0.0326 | 0.0942 | 0.374 | 0.375 | 0.481 | 0.505 | 0.525 | 0.398 | 0.486
11 | O=C(c1cc(Cc2n[nH]c(=O)c3ccccc23)ccc1F)N1CCN(C(=O)C2CC2)CC1 [Olaparib (AZD2281)] | 0.505 | 0.533 | 0.0127 | -0.023 | -0.0205 | 0.0558 | -0.0113 | 0.025 | 0.0248 | 0.0776 | -0.144 | -0.15 | -0.137 | -0.143 | -0.228 | -0.239 | -0.25 | -0.231 | -0.0255 | 0.035 | 0.0896 | 0.188 | 0.0503 | 0.108 | 0.156 | 0.315 | 0.539 | 0.593 | 0.618 | 0.613 | 0.39 | 0.482
12 | Cc1cnc(NC(=O)Nc2cc(Br)c(C)cc2OC[C@@H]2CNCCO2)cn1 | 0.235 | 0.246 | 0.0563 | 0.0329 | 0.0344 | 0.113 | 0.227 | 0.217 | 0.207 | 0.233 | -0.0313 | -0.0243 | -0.0759 | -0.161 | 0.0523 | 0.0207 | -0.0517 | -0.0919 | -0.00545 | 0.00557 | 0.0372 | 0.164 | 0.245 | 0.335 | 0.376 | 0.486 | 0.47 | 0.531 | 0.56 | 0.57 | 0.176 | 0.216
13 | CC[C@]1(O)C[C@@H]2CN(CCc3c([nH]c4ccccc34)[C@@](C(=O)OC)(c3cc4c(cc3OC)N(C)[C@H]3[C@@](O)(C(=O)OC)[C@H](OC(C)=O)[C@]5(CC)C=CCN6CC[C@]43[C@@H]65)C2)C1 [Vinblastine] | 0.659 | 0.668 | 0.125 | 0.0844 | 0.0429 | 0.00677 | 0.942 | 0.96 | 0.971 | 0.978 | 0.0866 | 0.101 | 0.0372 | -0.193 | 0.546 | 0.442 | 0.393 | 0.337 | 0.0509 | 0.085 | 0.136 | 0.198 | 0.96 | 0.973 | 0.981 | 0.984 | 0.383 | 0.503 | 0.523 | 0.53 | 0.574 | 0.643
14 | O=c1[nH]cc(F)c(=O)[nH]1 [Adrucil (Fluorouracil)] | 0.493 | 0.512 | 0.0617 | 0.0194 | 0.0184 | -0.211 | 0.0564 | 0.0179 | 0.00587 | -0.153 | -0.0691 | -0.144 | -0.384 | -0.72 | -0.6 | -0.481 | -0.493 | -0.619 | -0.0549 | 0.00352 | 0.0517 | 0.0335 | 0.0514 | 0.0854 | 0.184 | 0.275 | 0.421 | 0.521 | 0.54 | 0.555 | 0.398 | 0.483
